Assay [1] in a line: antimalarial activity against Dd2 strain (AID 2302;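 active = growth inhibition above 50% at the single 2 µM test dose, taken to imply half-maximal potency below 2 µM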;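 also: 0% = DMSO untreated growth and 100% = chloroquine plus artemisinin killed control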). As to conditions: P. falciparum Dd2 in RBCs, LDH growth readout, 72 h; at 2 µM; active compounds read high.
Assay [2] in a line: human hepatoma cell viability loss – ATP luminescence, cytotoxicity control for P. falciparum antimalarial project, primary screen (AID 2303;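 active = inhibition above 50%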;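 also: 0% = DMSO wells and 100% = digitonin-killed cells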). The conditions noted are these: HepG2 viability, 24-48 h, at 10 µM, active compounds read high.
In assay [3] the target is L-lactate dehydrogenase (Plasmodium falciparum (isolate CDC / Honduras)) (UniProt Q27743). The assay can be described thus: PfLDH activity inhibition – cell lysate, 3D7 strain, counter-screen for P. falciparum growth inhibition project (AID 2304).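 Also: 0% = vehicle and 100% = reference inhibitor.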 As to conditions: P. falciparum 3D7 crude extract, LDH APAD/NBT absorbance; at 2 µM; active compounds read high. (A counterscreen serves to expose hits that act by an unwanted route or on another target.)
Sequence of L-lactate dehydrogenase (Plasmodium falciparum (isolate CDC / Honduras)) (Q27743 whole entry, looked up): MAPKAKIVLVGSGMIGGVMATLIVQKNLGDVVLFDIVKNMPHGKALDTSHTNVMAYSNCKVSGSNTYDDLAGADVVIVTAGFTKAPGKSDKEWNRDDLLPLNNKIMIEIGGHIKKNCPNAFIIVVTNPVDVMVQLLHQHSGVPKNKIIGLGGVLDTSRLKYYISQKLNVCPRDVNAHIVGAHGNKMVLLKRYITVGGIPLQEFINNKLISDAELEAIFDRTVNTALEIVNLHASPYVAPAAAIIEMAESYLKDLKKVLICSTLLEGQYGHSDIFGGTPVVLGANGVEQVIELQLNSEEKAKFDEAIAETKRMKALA

Assay [4] can be described thus: inhibition of 3D7 malaria parasite growth – strain 3D7 (AID 2306).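 Also: 0% = DMSO wells and 100% = chloroquine plus artemisinin control wells.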 The conditions noted are these: P. falciparum 3D7 erythrocytic growth, LDH absorbance, 72 h; at 2 µM; active compounds read high.
In assay [5] the target is Plasmodium falciparum protein kinase 6 (PK6, PF3D7_1337100) (UniProt Q8IDW1). The assay can be described thus: PfPK6 kinase inhibitors, biochemical, TCAMS library (AID 1159586). As to conditions: recombinant PfPK6, Kinase-Glo ATP depletion luminescence. In general terms: In Kinase-Glo more light means more ATP remaining.
Sequence of Plasmodium falciparum protein kinase 6 (PK6, PF3D7_1337100) (Q8IDW1 1-305): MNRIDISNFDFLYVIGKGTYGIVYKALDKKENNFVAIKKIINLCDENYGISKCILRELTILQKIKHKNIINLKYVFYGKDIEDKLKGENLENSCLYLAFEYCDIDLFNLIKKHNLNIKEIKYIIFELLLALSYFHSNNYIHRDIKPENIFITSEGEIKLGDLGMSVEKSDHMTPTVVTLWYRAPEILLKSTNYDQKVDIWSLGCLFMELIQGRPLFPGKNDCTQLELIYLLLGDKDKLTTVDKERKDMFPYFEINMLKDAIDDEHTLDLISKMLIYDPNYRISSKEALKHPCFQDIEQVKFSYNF
Assay [6] has as its target Protein kinase 7 (PK7), Plasmodium falciparum 3D7 (PF3D7_0213400) (UniProt Q7YTF7). The assay can be described thus: inhibition of Plasmodium PK7 catalytic activity – biochemical, TCAMS antimalarial set, Kinase-Glo luminescence (AID 1159587). The conditions noted are these: recombinant PfPK7, Kinase-Glo ATP depletion luminescence.
Assay [7] addresses Calcium-dependent protein kinase 4 (Plasmodium falciparum (isolate 3D7)) (UniProt Q8IBS5). Description: PfCDPK4 kinase inhibitors, biochemical, TCAMS library (AID 1159588; cut-off not given, nearly all actives have IC50 up to about 0.91 µM). As to conditions: recombinant PfCDPK4, Kinase-Glo ATP depletion luminescence.
Assay [8] in a line: viability loss in pontine glioma line – cell-based, SU-DIPG-XIII, MIPE4.0, CellTiter-Glo, qHTS, dose response (AID 1347061; cut-off not given, nearly all actives have AC50 up to about 37 µM;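 also: cells exposed to compound for 48 hours before readout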). As to conditions: CellTiter-Glo ATP luminescence. (In general: In ATP-based viability assays light output follows the ATP content of the culture.)
A short description of assay [9]: viability loss in pontine glioma line – cell-based, JHH-DIPG-1, MIPE4.0, CellTiter-Glo, qHTS, dose response (AID 1347062; cut-off not given, nearly all actives have AC50 up to about 27 µM;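 also: cells exposed to compound for two days before readout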). As to conditions: JHH-DIPG-1 viability, CellTiter-Glo ATP luminescence.
A short description of assay [10]: viability loss in pontine glioma line – cell-based, SU-DIPG-IV, MIPE4.0, CellTiter-Glo, qHTS, dose response (AID 1347063; cut-off not given, nearly all actives have AC50 up to about 30 µM;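 also: compound exposure lasted 48 hours before the viability readout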). As to conditions: CellTiter-Glo ATP luminescence.
Assay [11] can be described thus: viability loss in pontine glioma line – cell-based, SU-DIPG-XIII, MIPE5.0, CellTiter-Glo, qHTS, dose response (AID 1347064; cut-off not given, nearly all actives have AC50 up to about 23 µM;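 also: cells exposed to compound for 48 hours before the viability read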). The conditions noted are these: CellTiter-Glo ATP luminescence.
The nature of assay [12]: growth inhibition of DIPG cells – cell-based, MIPE5.0 library, qHTS (AID 1347068; cut-off not given, nearly all actives have IC50 up to about 30 µM;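 also: cells exposed to compound for 48 hours before viability readout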). As to conditions: SU-DIPG-XXV viability.
Assay [13] has as its target Calcium-dependent protein kinase 1 (Plasmodium falciparum (isolate 3D7)) (UniProt P62344). Description: PfCDPK1 kinase inhibitors, biochemical, TCAMS library (AID 1159585; cut-off not given, nearly all actives have IC50 up to about 0.98 µM;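 also: inhibitors leave more ATP so luminescence rises with inhibition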). As to conditions: recombinant PfCDPK1, Kinase-Glo ATP depletion luminescence.

A number with no mark means an inactive call. Results filed as inconclusive are left out. For some assays here: Measured potencies and affinities stand elsewhere. The source made the active and inactive calls. Unless noted, no rule for the calls is given here.

Sequence of Protein kinase 7 (PK7), Plasmodium falciparum 3D7 (PF3D7_0213400) (Q7YTF7 1-343): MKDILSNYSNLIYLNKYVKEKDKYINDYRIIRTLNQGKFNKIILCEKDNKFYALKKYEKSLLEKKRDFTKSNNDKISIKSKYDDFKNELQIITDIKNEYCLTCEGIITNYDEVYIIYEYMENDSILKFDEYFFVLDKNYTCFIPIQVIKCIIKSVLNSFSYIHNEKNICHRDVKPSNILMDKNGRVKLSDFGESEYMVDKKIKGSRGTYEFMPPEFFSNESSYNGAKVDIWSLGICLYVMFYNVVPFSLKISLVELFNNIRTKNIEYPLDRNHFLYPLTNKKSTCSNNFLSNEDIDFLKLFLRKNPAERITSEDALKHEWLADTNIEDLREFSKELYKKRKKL
Sequence of Calcium-dependent protein kinase 4 (Plasmodium falciparum (isolate 3D7)) (Q8IBS5 whole entry, looked up): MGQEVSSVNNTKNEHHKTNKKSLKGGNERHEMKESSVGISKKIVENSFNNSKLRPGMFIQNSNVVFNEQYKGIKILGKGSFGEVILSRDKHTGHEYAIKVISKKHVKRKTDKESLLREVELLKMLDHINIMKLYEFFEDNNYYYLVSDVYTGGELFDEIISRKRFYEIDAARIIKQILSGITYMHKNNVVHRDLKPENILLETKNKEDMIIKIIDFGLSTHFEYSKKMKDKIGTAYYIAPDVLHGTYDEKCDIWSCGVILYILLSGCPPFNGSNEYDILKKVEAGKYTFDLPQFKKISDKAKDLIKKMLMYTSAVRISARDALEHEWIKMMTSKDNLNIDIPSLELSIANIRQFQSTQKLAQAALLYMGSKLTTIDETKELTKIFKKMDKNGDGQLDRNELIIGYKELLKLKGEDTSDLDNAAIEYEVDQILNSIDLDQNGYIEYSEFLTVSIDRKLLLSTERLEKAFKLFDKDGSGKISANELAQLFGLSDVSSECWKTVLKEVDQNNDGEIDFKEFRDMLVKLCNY
Sequence of Calcium-dependent protein kinase 1 (Plasmodium falciparum (isolate 3D7)) (P62344 whole entry, looked up): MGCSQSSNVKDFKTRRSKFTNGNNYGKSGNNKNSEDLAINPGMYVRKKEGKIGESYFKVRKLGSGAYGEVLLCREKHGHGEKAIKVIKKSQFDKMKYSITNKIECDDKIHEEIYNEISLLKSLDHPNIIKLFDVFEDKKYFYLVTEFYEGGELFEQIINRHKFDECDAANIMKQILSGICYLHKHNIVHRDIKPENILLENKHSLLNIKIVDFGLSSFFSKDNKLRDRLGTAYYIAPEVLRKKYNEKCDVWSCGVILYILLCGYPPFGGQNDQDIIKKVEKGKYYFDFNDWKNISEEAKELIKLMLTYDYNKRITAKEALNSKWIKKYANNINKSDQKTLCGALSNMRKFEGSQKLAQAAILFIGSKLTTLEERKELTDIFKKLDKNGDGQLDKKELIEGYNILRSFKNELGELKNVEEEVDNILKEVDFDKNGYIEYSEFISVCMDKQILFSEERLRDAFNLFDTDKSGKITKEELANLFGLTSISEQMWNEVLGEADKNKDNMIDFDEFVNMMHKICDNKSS

As to `Oc1cc(-c2nc(-c3ccccc3)[nH]c2-c2ccncc2)ccc1Cl`, the growth inhibition is 91% (active) in assay [1] and 96% (active) in [4]. For the same compound, the values for the inhibition in assay [2] and in [3] were 64% (active) and -6%, respectively. Also, the result in assay [5], in assay [6] and in [7] was inactive. The AC50 was 16.6 µM (active) in assay [8], 13.2 µM (active) in assay [9], 2.35 µM (active) in assay [10] and 9.34 µM (active) in assay [11]. The half-inhibitory concentration (IC50) in assay [12] was 23.5 µM (active).

With `COc1cccc(-n2ncc3c(N/N=C/c4ccc(CN(C)CCN(C)C)cc4)ncnc32)c1`, the results for the growth inhibition in assay [1] and in [4] were 91% (active) and 100% (active), respectively. The inhibition in [2] is 29%; in assay [3] it was -2%. Also, the result in [13], in assay [6] and in [7] was inactive.

As for `CN(c1ccc(NC(=O)Nc2cccc(Cl)c2)cc1)c1ccnc(N)n1`, the growth inhibition in [1] is 40%; in [4], 100% (active). Further, the inhibition is 75% (active) in [2] and -1% in assay [3]. In addition, the outcome in [13], in assay [6] and in assay [7] was inactive.

Regarding `O=C(Cc1ccc(Nc2nccc(Nc3cccc4[nH]ncc34)n2)cc1)Nc1ccc(C(F)(F)F)cc1`, the growth inhibition in assay [1] is 69% (active); in assay [4] it was 100% (active). Further, the results for the inhibition in assay [2] and in assay [3] were 12% and -6%, respectively. Also, the outcome in [13], in assay [6] and in assay [7] was inactive.

With `CS(=O)(=O)Nc1cccc(-c2cnc3[nH]cc(-c4ccc(CN)cc4)c3c2)c1`, the growth inhibition in [1] is 95% (active); in assay [4], 98% (active). Further, the inhibition is 27% in assay [2] and 2% in assay [3]. For the same compound, the result in [5], in [6] and in assay [7] was inactive.

In the case of `Cc1cc(Nc2nc(Nc3cccc(Cl)c3)nc3ccccc23)n[nH]1`, the growth inhibition was 95% (active) in assay [1] and 103% (active) in assay [4]. Further, the inhibition was 9% in assay [2] and -2% in assay [3]. For the same compound, the outcome in assay [13], in [6] and in assay [7] was inactive.

`Cc1nc(-c2cccc(Nc3ccnc4cc(-c5nccs5)ccc34)c2)no1`: the figures for the growth inhibition in assay [1] and in [4] were 90% (active) and 99% (active), respectively. In addition, the figures for the inhibition in assay [2] and in [3] were 37% and -2%, respectively. Besides, the result in assay [5], in assay [6] and in assay [7] was inactive.

With `Nc1ncc(-c2cn[nH]c2)cc1-c1nc2ccc(Cl)cc2[nH]1`, the values for the growth inhibition in assay [1] and in [4] were 100% (active) and 101% (active), respectively. The inhibition was 46% in [2] and -5% in [3]. Further, the result in assay [5], in assay [6] and in assay [7] was inactive.

As for `CC(C)(CNCCOc1ccc(Cl)cc1)c1nc(-c2ccc(Cl)c(O)c2)c(-c2ccnc(N)n2)[nH]1`, the growth inhibition in [1] is 19%; in [4], 97% (active). Moreover, the inhibition is 45% in assay [2] and -6% in [3]. In addition, the outcome in [5], in assay [6] and in assay [7] was inactive.

As to `CC(C)(CNC(=O)[C@H]1CCCCN1)c1nc(-c2ccc(Cl)c(O)c2)c(-c2ccncc2)[nH]1`, the growth inhibition in assay [1] and in assay [4] was 98% (active) throughout. In addition, the figures for the inhibition in assay [2] and in assay [3] were 6% and -3%, respectively. For the same compound, the outcome in [5], in assay [6] and in assay [7] was inactive.

With `Cc1ccc(Nc2nc3cc(N(C)c4ccnc(Nc5cccc(CCS(C)(=O)=O)c5)n4)ccc3n2C)cc1`, the growth inhibition in [1] was 73% (active); in assay [4], 99% (active). The inhibition in assay [2] was 78% (active); in assay [3], 4%. Moreover, the outcome in [5], in assay [6] and in [7] was inactive.

For the compound `COc1cc(-c2nc(C(C)(C)CN)[nH]c2-c2ccncc2)ccc1Br`, the figures for the growth inhibition in assay [1] and in assay [4] were 95% (active) and 97% (active), respectively. The figures for the inhibition in assay [2] and in assay [3] were 17% and 1%, respectively. Moreover, the outcome in assay [5], in assay [6] and in assay [7] was inactive.

With `Cc1nnc(-c2cccc(Nc3ccnc4cc(-c5nccs5)ccc34)c2)o1`, the growth inhibition in assay [1] is 89% (active); in assay [4], 95% (active). In addition, the inhibition in assay [2] was 38%; in [3] it was -2%. The outcome in assay [5], in assay [6] and in assay [7] was inactive.

With `CC(C)(CN)c1nc(-c2ccc(Br)c(O)c2)c(-c2ccncc2)[nH]1`, the results for the growth inhibition in assay [1] and in [4] were 97% (active) and 96% (active), respectively. Besides, the inhibition in assay [2] was 31%; in [3], 0%. The outcome in assay [5], in assay [6] and in assay [7] was inactive.

For the compound `CN(C)CCN(C)Cc1ccc(-c2ccc3c(Nc4ccc(Cl)cc4F)ccnc3c2)o1`, the growth inhibition in assay [1] is 76% (active); in assay [4], 100% (active). The results for the inhibition in assay [2] and in [3] were 20% and 1%, respectively. The outcome in [5], in assay [6] and in [7] was inactive.

With `NCc1ccc(Nc2nccc(Nc3ccc(-c4ccccc4)cc3)n2)cc1`, the growth inhibition in [1] is 98% (active); in [4], 101% (active). Moreover, the results for the inhibition in assay [2] and in [3] were 47% and -1%, respectively. In addition, the result in assay [5], in assay [6] and in [7] was inactive.

In the case of `CC(C)(CNCc1ccc(F)c(F)c1)c1nc(-c2ccc(Cl)c(O)c2)c(-c2ccnc(N)n2)[nH]1`, the growth inhibition in assay [1] was 79% (active); in assay [4] it was 99% (active). The inhibition in [2] is 41%; in assay [3] it was -4%. Also, the outcome in assay [5], in assay [6] and in [7] was inactive.

As for `CN1CCN(Cc2cccc(-c3ccc4c(Nc5cc(O)c(Cl)cc5F)ccnc4c3)c2)CC1`, the results for the growth inhibition in [1] and in assay [4] were 100% (active) and 102% (active), respectively. Also, the results for the inhibition in assay [2] and in assay [3] were -1% and 4%, respectively. Also, the result in [5], in assay [6] and in assay [7] was inactive.

Consider `COc1cc2nccc(Nc3ccc(Oc4ccccc4)cc3)c2cc1OC`, for which the growth inhibition is 99% (active) in assay [1] and 102% (active) in assay [4]. In addition, the inhibition was 13% in assay [2] and -1% in assay [3]. For the same compound, the result in [5], in [6] and in [7] was inactive.

As for `O=c1[nH]ccc2nc(N[C@@H]3CCNC3)nc(Nc3ccc4c(c3)S(=O)(=O)CC4)c12`, the growth inhibition is 99% (active) in assay [1] and 100% (active) in assay [4]. For the same compound, the inhibition in [2] was -4%; in [3], -2%. Besides, the result in assay [5], in assay [6] and in assay [7] was inactive.

In the case of `Cc1ccc(Nc2nccc(N(C)c3ccc4c(c3)nc(NC(=O)Cc3ccc(Cl)c(Cl)c3)n4C)n2)cc1S(N)(=O)=O`, the values for the growth inhibition in [1] and in assay [4] were 60% (active) and 94% (active), respectively. For the same compound, the inhibition in [2] was 71% (active); in [3] it was 0%. For the same compound, the result in assay [5], in [6] and in assay [7] was inactive.

For orientation: inhibition means the drop in the measured response relative to a control, in per cent. For orientation: AC50 means the midpoint of the concentration-response curve, whichever way the signal moves. The term IC50 denotes the concentration needed to halve the response being measured.

Values taken from PubChem BioAssay.
